The numbers were not newly measured in PubChem BioAssay AID977611, which cites them from elsewhere.

The series in a line: PubChem AID 977611. The conditions noted are these: PDB protein-ligand complexes, literature Kd.

Hit rate of the full screen: of about 3,900 compounds, about 3,900 (100%) were called active. The limit is not given here; nearly all actives have Kd up to about 4200 µM. So high a share suggests a set chosen from earlier hits. Some of the results follow. Starred links: 1 amine or outer side, 2 acyl side, 3 side chain; linkers in the order of their positions; H or OH if unused. *1 amine or outer side, *2 acyl side, *3 side chain or, on linkers, in order; H or OH if unused. Positions of bridges follow the written chain, without caps; N, C: chain ends. Where a SMILES comes first, the peptide text is derived from it. Non-standard residues stand in square brackets, D forms with d. Square brackets hold non-standard residues; d marks the D form. Residues, ends and D or L forms follow the SMILES beside them. Bridges are numbered along the chain shown (N, C = ends). Peptide text beside a SMILES is read from it. [ ]: non-standard residue; d: D form. Orn(CH(NH2)2) = NC(N)NCCC[C@H](N)C(=O)O; X1 = O=C([C@@H]1CC[C@H](O)N1[*:1])[*:2]; TBMB = c1c(C[*:1])cc(C[*:3])cc1C[*:2]

Take `CC(C)C[C@H](NC(=O)[C@H](C)NC(=O)[C@H](CC(=O)O)NC(=O)[C@H](CC(C)C)NC(=O)[C@@H](N)CC(=O)O)C(=O)N[C@@H](CC(C)C)C(=O)N[C@@H](C)C(=O)N[C@@H](CC(=O)O)C(=O)N[C@@H](CC(C)C)C(=O)N[C@@H](CCC(=O)O)C(=O)O` (H-DLDALLADLE-OH): the Kd (protein: Alpha-parvin, PDB entry 2k2r) was 1300 µM (active). On to `CC(C)[C@H](NC(=O)[C@H](CCC(N)=O)NC(=O)[C@@H](NC(=O)[C@H](CCC(=O)O)NC(=O)[C@H](CCCNC(N)N)NC(=O)[C@H](CCCNC(N)N)NC(=O)[C@@H](NC(=O)[C@H](CCCNC(N)N)NC(=O)[C@H](CO)NC(=O)[C@H](CO)NC(=O)[C@@H](N)CCCNC(N)N)[C@@H](C)O)[C@@H](C)O)C(=O)O` (H-[Orn(CH(NH2)2)]SS[Orn(CH(NH2)2)]T[Orn(CH(NH2)2)][Orn(CH(NH2)2)]ETQV-OH), for which the Kd (protein: second PDZ domain of MAGI-1 (Membrane-associated guanylate kinase), PDB entry 2kpl) was 0.23 µM (active).

In the case of `CSCC[C@H](NC(=O)[C@H](CC(C)C)NC(=O)[C@H](C)NC(=O)[C@H](CC(=O)O)NC(=O)[C@H](CC(C)C)NC(=O)[C@H](C)NC(=O)[C@H](C)NC(=O)[C@@H](NC(=O)[C@H](C)NC(=O)[C@H](C)N)[C@@H](C)O)C(=O)N[C@@H](C)C(=O)N[C@@H](CO)C(=O)N[C@@H](CC(C)C)C(=O)O` (H-AATAALDALMASL-OH), where the note is “protein: Protein-tyrosine kinase 2-beta, Pyk2 FAT domain, PDB entry 3u3f”, the Kd is 8 µM (active). `CC(C)[C@H](NC(=O)[C@H](CCC(N)=O)NC(=O)[C@@H](NC(=O)[C@H](CCC(=O)O)NC(=O)[C@H](CC(N)=O)NC(=O)[C@H](CCCNC(N)N)NC(=O)[C@H](CCC(N)=O)NC(=O)[C@H](CCCNC(N)N)NC(=O)[C@@H](NC(=O)[C@H](CCCNC(N)N)NC(=O)[C@@H]1CC[C@H](O)N1)[C@@H](C)O)[C@@H](C)O)C(=O)O` (H-[X1][Orn(CH(NH2)2)]T[Orn(CH(NH2)2)]Q[Orn(CH(NH2)2)]NETQV-OH): under “protein: Disks large homolog 1, PDB entry 2m3m”, the Kd is 9.63 µM (active).

Consider `CSCC[C@H](NC(=O)[C@H](CC(C)C)NC(=O)[C@H](CCC(=O)O)NC(=O)[C@H](CC(=O)O)NC(=O)[C@H](CC(C)C)NC(=O)[C@H](CCC(=O)O)NC(=O)[C@H](CCCNC(N)N)NC(=O)[C@@H](N)[C@@H](C)O)C(=O)N[C@@H](C)C(=O)N[C@@H](CO)C(=O)N[C@@H](CC(C)C)C(=O)N[C@@H](CO)C(=O)O` (H-T[Orn(CH(NH2)2)]ELDELMASLS-OH), for which the Kd (protein: Focal Adhesion Targeting Domain(FAT), PDB entry 1ow6) is 4 µM (active) and the Kd (protein: Focal Adhesion Targeting Domain(FAT), PDB entry 1ow7) is 4 µM (active). Turning to `CC(C)C[C@H](NC(=O)[C@H](C)NC(=O)[C@H](C)NC(=O)[C@H](CC(C)C)NC(=O)[C@H](CCCNC(N)N)NC(=O)[C@H](CCCNC(N)N)NC(=O)[C@H](CO)NC(=O)[C@H](CC(C)C)NC(=O)[C@H](CCC(N)=O)NC(=O)[C@H](CC(=O)O)NC(=O)[C@@H](N)CCC(=O)O)C(=O)N[C@@H](CCCNC(N)N)C(=O)N[C@@H](CC(N)=O)C(=O)O` (H-EDQLS[Orn(CH(NH2)2)][Orn(CH(NH2)2)]LAAL[Orn(CH(NH2)2)]N-OH), the dissociation constant Kd (protein: Vacuolar protein sorting-associating protein 4A, PDB entry 2jq9) was 33.4 µM (active).

For the molecule `CC(C)C[C@H](NC(=O)[C@H](CCC(=O)O)NC(=O)[C@H](CC(C)C)NC(=O)[C@H](CC(C)C)NC(=O)[C@H](CC(C)C)NC(=O)[C@H](CCCNC(N)N)NC(=O)[C@H](CC(=O)O)NC(=O)[C@H](CC(C)C)NC(=O)[C@H](CCC(=O)O)NC(=O)[C@H](CO)NC(=O)[C@@H](N)CC(C)C)C(=O)N[C@@H](CC(N)=O)C(=O)O` (H-LSELD[Orn(CH(NH2)2)]LLLELN-OH), the Kd (protein: Focal Adhesion Targeting Domain(FAT), PDB entry 1ow8) was 4 µM (active). In the case of `CC(C)C[C@@H]1NC(=O)[C@H](CCCNC(N)N)NC(=O)[C@H](CCCNC(N)N)NC(=O)[C@H]([C@@H](C)O)NC(=O)[C@H](CO)NC(=O)[C@H](CC(C)C)NC(=O)[C@H](CC(=O)O)NC(=O)[C@H](Cc2ccccc2)NC(=O)[C@H](CCC(N)=O)NC(=O)[C@@H](N)CSSC[C@@H](C(=O)O)NC(=O)[C@H](CCCCN)NC1=O`, where the note is “protein: cetuximab Fab, PDB entry 4gw1”, the Kd is 0.43 µM (active). For the molecule `CSCC[C@@H]1NC(=O)[C@H](CCC(=O)O)NC(=O)[C@H](Cc2ccc(O)cc2)NC(=O)[C@H](CO)NC(=O)[C@H](CC(=O)O)NC(=O)[C@H](C)NC(=O)CNC(=O)[C@@H](N)CSSC[C@@H](C(=O)O)NC(=O)[C@H](CCCCN)NC(=O)[C@H](CCCNC(N)N)NC(=O)[C@H](C(C)C)NC(=O)CNC(=O)[C@H](CC(=O)O)NC(=O)[C@H](CCC(=O)O)NC(=O)[C@H](CCC(=O)O)NC1=O` (H-CGADSYEMEEDGV[Orn(CH(NH2)2)]KC-OH; disulfide 1-16), the Kd is, setting by setting: (protein: mAb175 Antibody targeting a locally misfolded region of tumor associated EGFR, PDB entry 3g5y) 0.035 µM (active); (protein: mAb806 Antibody targeting a locally misfolded region of tumor associated EGFR, PDB entry 3g5v) 0.016 µM (active). `CC(C)[C@@H]1NC(=O)[C@H](CCC(=O)O)NC(=O)[C@H](Cc2ccc(O)cc2)NC(=O)[C@H](CCCNC(N)N)NC(=O)[C@H](CO)NC(=O)[C@@H](NC(=O)[C@H](C)N)CSCc2cc3cc(c2)CSC[C@H](NC(=O)[C@H](CC(=O)O)NC1=O)C(=O)N[C@@H](CCCNC(N)N)C(=O)NCC(=O)N[C@@H](CCCNC(N)N)C(=O)NCC(=O)N[C@@H](CO)C(=O)N[C@@H](C)C(=O)N[C@H](C(=O)O)CSC3` (H-ACS[Orn(CH(NH2)2)]YEVDC[Orn(CH(NH2)2)]G[Orn(CH(NH2)2)]GSAC-OH; linker 2-9-16 via TBMB): the Kd (protein: Urokinase-type plasminogen activator, PDB entry 3qn7) was 0.157 µM (active). In the case of `CC(C)C[C@@H]1NC(=O)[C@H](C)NC(=O)[C@H](CCCNC(N)N)NC(=O)[C@H](CO)NC(=O)[C@H](CO)NC(=O)[C@H](CC(C)C)NC(=O)[C@H](CC(N)=O)NC(=O)[C@H](Cc2ccc(O)cc2)NC(=O)[C@H](CCC(N)=O)NC(=O)[C@@H](N)CSSC[C@@H](C(=O)O)NC(=O)[C@H](CCCCN)NC1=O`, the Kd (protein: cetuximab Fab, PDB entry 4gw5) was 3.5 µM (active).
